Experimental findings from PubChem BioAssay (NCI) are described below.

This is part of a sample that, as a whole, favours compounds with a hit. Of some 79,000 tested, about 15% had one in any assay. Values without a mark were called inactive. Active and inactive are the calls of the source. Cut-off read from the data, not from the text of the source: active = growth inhibition above about 70%; inactive = the rest.

A short description of assay [1]: NCI Yeast Anticancer Drug Screen. Data for the rad50 strain (AID 155).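 Note: 0% = growth of vehicle-only cultures of the same strain.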 The conditions noted are these: S. cerevisiae rad50 strain growth inhibition; at 50.0 µM; hits give high values. In short, it runs like this: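 Genetically altered yeast (DNA repair pathway); compound treatment; growth inhibition vs vehicle ctrl.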
Assay [2] is described as follows: NCI Yeast Anticancer Drug Screen. Data for the mec2-1 strain (AID 157). The note with it: S. cerevisiae mec2-1 strain, at 50.0 µM, hits give high values. In outline:
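Strain: mec2-1 (DNA repair/cell cycle alteration). Compound exposure, then growth measured; inhibition expressed relative to vehicle.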

Assay [3] is described as follows: NCI Yeast Anticancer Drug Screen. Data for the sgs1 mgt1 strain (AID 161).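 Note: 0% = growth of cultures given vehicle only.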 The note with it: S. cerevisiae sgs1 mgt1 strain, at 50.0 µM, hits give high values. In short, it runs like this:
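Test agents were incubated with a DNA-repair-mutant yeast strain. Growth was then read and compared against vehicle-treated controls.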

A short description of assay [4]: NCI Yeast Anticancer Drug Screen. Data for the cln2 rad14 strain (AID 165).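 Note: 0% = growth equal to vehicle treated cultures.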 The note with it: S. cerevisiae cln2 rad14 strain, at 50.0 µM, hits give high values. In outline: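 Compounds are applied to the cln2 rad14 yeast strain, and growth is then compared with that of vehicle-treated cultures to give inhibition.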
A short description of assay [5]: NCI Yeast Anticancer Drug Screen. Data for the bub3 strain (AID 167). The conditions noted are these: S. cerevisiae bub3 mutant strain, at 50.0 µM, hits give high values. In short, it runs like this:
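Yeast carrying a defined mutation is treated with each compound, and growth is compared with that of vehicle-exposed cells to give inhibition.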

A short description of assay [6]: NCI Yeast Anticancer Drug Screen. Data for the mlh1 rad18 strain (AID 175). The note with it: S. cerevisiae mlh1 rad18 strain growth inhibition; at 50.0 µM; hits give high values. In outline: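 Read-out is yeast growth inhibition, calculated against vehicle-only controls. The compound was applied to a strain engineered with DNA damage repair alterations.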

As for `CC/C(SC)=[N+](\C)[O-]`, the growth inhibition is 3.9% in assay [1]; -6.9% in assay [2]; -23.1% in assay [3]; -5.6% in assay [4]; -20.4% in assay [5]; 4.25% in assay [6].
`Cc1cc(=O)oc2ccccc12`: the growth inhibition in assay [1] was 8.8%; in assay [2], 0.6%; in assay [3] it was 10.9%; in assay [4] it was -3.1%; in assay [5], 4.6%; in assay [6], 1.55%.
For the compound `NC1C=NNC1=O` (stereo unspecified), the growth inhibition in assay [1] was -11.1%; in assay [2] it was -7.95%; in assay [3] it was -9.5%; in assay [4] it was -13.2%; in assay [5] it was -10.1%; in assay [6], -23.9%.
Take `CCOCCOC(=O)CCC1CCCCC1`: the growth inhibition in assay [1] was 29.8%; in assay [2], 16.5%; in assay [3], 9.1%; in assay [4], 11.2%; in assay [5] it was 19%; in assay [6] it was 29.6%.
Take `CSc1nnc(SCc2nn3c(=O)cc(C)nc3s2)s1`: the growth inhibition in assay [1] was -7.9%; in assay [2], -0.85%; in assay [3], 0.4%; in assay [4], 10%; in assay [5], 5.55%; in assay [6], 10.6%.
For the compound `CC(=O)C1CCCC(=O)/C=C/C(=O)O1` (stereo unspecified), the growth inhibition in assay [1] is 3.4%; in assay [2], -12.8%; in assay [3] it was -7%; in assay [4] it was 5.8%; in assay [5], 11.5%; in assay [6] it was -18%.
`Cc1n(CC(=O)c2ccccc2)nc2sc(N)n[n+]12`: the growth inhibition in assay [1] was -50%; in assay [2] it was -23.9%; in assay [3], -68%; in assay [4], -18.2%; in assay [5], -14.8%; in assay [6] it was -20.9%.
With `Cn1c(=O)c2c(nc3n2C(CCl)CO3)n(C)c1=O` (stereo unspecified), the growth inhibition in assay [1] is 40.5%; in assay [2], 12.8%; in assay [3] it was 7.75%; in assay [4] it was 9.5%; in assay [5] it was 34%; in assay [6] it was 32.4%.
Turning to `CC(C)C(=O)Nc1ccc([N+](=O)[O-])cc1`, the growth inhibition in assay [1] is 26.1%; in assay [2], 4.2%; in assay [3], 10.8%; in assay [4], 9.4%; in assay [5] it was -36%; in assay [6] it was -17.3%.
`COc1ccc2c(c1)nc1n2C(N)=Nc2ccccc2S1`: the growth inhibition in assay [1] is 44.5%; in assay [2] it was 23.8%; in assay [3], 36.2%; in assay [4] it was 19.9%; in assay [5], 58%; in assay [6] it was 36.5%.
As to `CC[CH2][Sn]([CH2]CC)([O]C(=O)Cc1ccc(F)cc1)[O][Sn]([CH2]CC)([CH2]CC)[O]C(=O)Cc1ccc(F)cc1`, the growth inhibition in assay [1] was 90.2% (active); in assay [2], 89.4% (active); in assay [3], 87.8% (active); in assay [4], 82.8% (active); in assay [5], 89.1% (active); in assay [6], 83.6% (active).
`CC(=O)OC(C)C(O)C(O)C(/C=C/C1CC=CC(=O)O1)OC(C)=O` (stereo unspecified): the growth inhibition is 32.2% in assay [1]; 9.45% in assay [2]; 23.6% in assay [3]; 10.6% in assay [4]; 19.6% in assay [5]; 11.8% in assay [6].
With `CCOC(=O)NC(=S)Nc1cn(C)cc1[N+](=O)[O-]`, the growth inhibition in assay [1] is 3.2%; in assay [2] it was -5.9%; in assay [3], 8.8%; in assay [4], 1.9%; in assay [5], 3.65%; in assay [6], 11.7%.
As for `CCN1N=Nc2ccccc2NC1=O`, the growth inhibition in assay [1] is 18.1%; in assay [2], 9.85%; in assay [3] it was 8.45%; in assay [4], 4.5%; in assay [5] it was -13.1%; in assay [6] it was -25.3%.
Consider `CCOC(=O)/C(C#N)=C/c1ccc(C)o1`, for which the growth inhibition is 19.1% in assay [1]; 3.1% in assay [2]; 27.4% in assay [3]; 33% in assay [4]; 31.1% in assay [5]; 35% in assay [6].
`COC(=O)C(Cc1ccc2c(c1)CCC2)Cc1ccc2c(c1)CCC2`: the growth inhibition was -46.9% in assay [1]; -16.4% in assay [2]; -7.4% in assay [3]; -41.6% in assay [4]; 11.1% in assay [5]; -22.4% in assay [6].
Consider `CCc1c(O)c2c(c(O)c1C(C)=O)C(=O)c1c(cc(O)c(C(=O)O)c1C(=O)O)C2=O`, for which the growth inhibition in assay [1] was -3.15%; in assay [2], 9.8%; in assay [3], 24.2%; in assay [4], 10.2%; in assay [5], 20.3%; in assay [6], 12.8%.
In the case of `CCOC(=O)Cn1c(=O)c2ccccc2c2cc([N+](=O)[O-])ccc21`, the growth inhibition is -6.45% in assay [1]; 11.3% in assay [2]; 13.2% in assay [3]; 5.95% in assay [4]; -3.65% in assay [5]; -11.7% in assay [6].
For the compound `CC(=O)c1ccccc1Cc1cccc2c(Cl)cccc12`, the growth inhibition is 4.55% in assay [1]; 6.05% in assay [2]; 10.1% in assay [3]; -0.95% in assay [4]; 1.85% in assay [5]; 18.6% in assay [6].
For `CCOc1ccc2nc(N=NC(C(C)=O)C(C)=O)sc2c1`, the growth inhibition in assay [1] was 26.9%; in assay [2], 9.8%; in assay [3], 1.3%; in assay [4] it was 14.1%; in assay [5], 5.55%; in assay [6], 15.9%.
With `CN(CCC(=O)O)S(=O)(=O)c1ccccc1`, the growth inhibition in assay [1] was -13.1%; in assay [2] it was -17.2%; in assay [3] it was -10.6%; in assay [4], -9.1%; in assay [5], -46.4%; in assay [6] it was -3.8%.
